In ChEMBL document CHEMBL4513216, “Probing the Open Global Health Chemical Diversity Library for Multistage-Active Starting Points for Next-Generation Antimalarials” (ACS Infect Dis, 2020) one finds INHIBITION data, which are given here for 67 molecules.

Molecules are shown by their SMILES. Screen size: about 69,000 compounds; about 8,600 (12%) showed an effect of 50% or more. For the sample, strong results were picked, then their nearest neighbours and some compounds at random.

This assay concerns Plasmodium berghei. Put plainly: Screen against P. berghei liver stage (PbLuc), transformed with Luciferase, at 10uM. The assay is classed as functional, HepG2. Particulars: tested at 10 uM.
With `Cc1cnn(CC2CCCN2C(=O)CCc2c(C)nn(C)c2C)c1` (configuration not stated), the INHIBITION is on record as 0.825%.

With `Cn1cc(CN2CCc3ccc(=O)n(CC4CC4)c3CC2)cn1`, the INHIBITION turned out to be 89.1%.

With `c1csc(CNc2ccccc2Cn2cncn2)c1`, the INHIBITION came out at -56.8%.

With `COc1ccccc1-c1nc(C(=O)N2CCOCC2)n2ccncc12`, the INHIBITION worked out at 32.5%.

Take `COc1ccc2c(c1OC)Cc1c-2nc(N)c(C#N)c1C1CCOC1` (configuration not stated): the INHIBITION turned out to be 40.5%.

Consider `CC(=O)N1CCC(N2CCOC(CC3CCCCC3)C2)CC1` (configuration not stated), for which the INHIBITION is 35.2%.

For `CC(C)(NC(=O)c1cnc(-c2ccccc2F)s1)C(N)=O`, the INHIBITION was -8.9%.

On to `CN(C)C(=O)N1C[C@@H]2COC[C@]2(c2nnc(C3CC3)o2)C1`, for which the INHIBITION is reported as 54.7%.

As to `OCCOc1cc(F)ccc1NCc1ccc(F)c(F)c1`, the INHIBITION is reported as -16.8%.

In the case of `O=C(c1ccco1)N1CCC2(CC1)C(=O)Nc1ccccc12`, the INHIBITION is on record as 64.4%.

Consider `O=C1N(c2ccsc2)CCC12CCCN(Cc1cccnc1)C2` (configuration not stated), for which the INHIBITION is recorded as -18.2%.

`O=C(c1cnccn1)N1CCN(Cc2cccnc2)c2ncccc2C1`: the INHIBITION was 11.5%.

Regarding `O=C(Cc1ccccc1)N1CC[C@@H]2CNS(=O)(=O)[C@@H]2CC1`, the INHIBITION is recorded as 54.1%.

`CCC(=O)N1CCC(Cc2ccccc2-c2ccncc2)(C(=O)NC)C1` (configuration not stated): the INHIBITION is 6.32%.

On to `CC(=O)N1CC[C@H]2[C@H](C[C@@H](CN3CCCC3)N2c2nccs2)C1`, for which the INHIBITION came out at 0.71%.

Regarding `CC(C)(C)CN[C@@H]1CO[C@H](CNC(=O)c2cccs2)[C@H]1O`, the INHIBITION stood at -7.29%.

`COc1ccc(C)cc1C(=O)NC(CC(=O)O)c1cccs1` (configuration not stated): the INHIBITION amounted to 52.3%.

For `Nc1nc(CCNc2ncnc3c2CCN(C(=O)C2CC2)C3)cs1`, the INHIBITION was found to be -66.7%.

For the molecule `Cc1nc(NC(=O)N[C@H](CO)c2ccccc2)sc1C`, the INHIBITION amounted to 7.3%.

Take `CC(C)c1nc(COc2cccc3c2NC(=O)CO3)cs1`: the INHIBITION is recorded as 79.1%.

Consider `COCC1CC2(CCN(C(=O)c3occc3C)CC2)CN1C(C)C` (configuration not stated), for which the INHIBITION was 18.4%.

As for `CCOCCN1CCN(Cc2csc(-c3cnn(C)c3)n2)CC1`, the INHIBITION is given as -22.1%.

Turning to `O=C(CCCNc1ncccn1)Nc1cc(C(F)(F)F)c[nH]c1=O`, the INHIBITION was found to be 29.15%.

Take `Cc1ncccc1C(=O)Nc1cccc(Cn2ccccc2=O)c1`: the INHIBITION is on record as 38.5%.

For the molecule `FC(F)(F)c1ccnc(N2C[C@H]3CCN(c4cccnc4)C[C@H]3C2)n1`, the INHIBITION is 5.96%.

As to `CNc1ccc(CC2CCCN(Cc3c[nH]cn3)C2)nn1` (configuration not stated), the INHIBITION was determined as 36.9%.

As for `CC(CNCc1ccc(Cl)c(Cl)c1)Oc1ccccn1` (configuration not stated), the INHIBITION stood at -41.8%.

Take `Cc1cc(C)n(Cc2cc(C(=O)N3CCCC3c3ccccn3)n[nH]2)n1` (configuration not stated): the INHIBITION is reported as 39.7%.

Take `CCC(NC(=O)C1CCN(C(C)C)CC1)c1cn2cccnc2n1` (configuration not stated): the INHIBITION was 57.5%.

In the case of `CN(C)CCNC(=O)c1cc(-c2cnc(N3CCOCC3)nc2)cn1C`, the INHIBITION is reported as 19.4%.

For the molecule `CC1=Nc2c(c(=O)[nH]n2C2CCCC2)C(c2ccc(C(=O)O)cc2)S1` (configuration not stated), the INHIBITION worked out at 26.65%.

In the case of `CN(Cc1cnn(C)c1)S(=O)(=O)N1CCCC1c1ccco1` (configuration not stated), the INHIBITION came out at 52.2%.

Take `Cc1cc(Cc2cccc(C(F)(F)F)c2)cc(C2CCCNC2)n1` (configuration not stated): the INHIBITION turned out to be 80.5%.

On to `O=C1CCN(C(=O)NCc2cccc(Oc3ccccc3)c2)CCN1`, for which the INHIBITION is recorded as 3.63%.

Consider `CCc1ccc(CCn2cnc(C#N)n2)cc1`, for which the INHIBITION worked out at 37.4%.

As for `Cc1nn(CC(=O)Nc2ccon2)c(C)c1Br`, the INHIBITION is 40.8%.

Consider `COC1CN(C(=O)COC(C)=O)CCC(=O)N(C)c2ccccc21` (configuration not stated), for which the INHIBITION came out at 20.7%.

As for `CCN(CC(C)O)C(=O)Nc1cnn(CCOC)c1` (configuration not stated), the INHIBITION was 29.8%.

On to `CC(C)(Oc1ccc(C(N)=O)cc1)C(=O)N(CCC#N)CC1CCCO1` (configuration not stated), for which the INHIBITION is reported as 28.3%.

Consider `NC(=O)N1CC[C@@H]2O[C@@H](COCC(=O)N3CCCC3)CC[C@@H]21`, for which the INHIBITION is reported as 15.4%.

`c1ccc(CCCN2CCN(CCn3cncn3)CC2)cc1`: the INHIBITION turned out to be 15.1%.

In the case of `COc1cccc(CN2CCCCCC2c2sccc2C)c1O` (configuration not stated), the INHIBITION is 23.5%.

For the molecule `CCn1nc(C)c2nc(C)nc(N(C)Cc3ccco3)c21`, the INHIBITION is recorded as 43.3%.

In the case of `O=C(NC1CC(=O)N(C2CC2)C1)c1ccc(Cl)s1` (configuration not stated), the INHIBITION was 33.1%.

Regarding `Cc1nc(CN2CCCC(N(C)Cc3nccn3C)C2)no1` (configuration not stated), the INHIBITION was found to be 13.3%.

With `COc1ccc2cc(NC(=O)CCNc3ncccn3)cnc2c1`, the INHIBITION was found to be 41.5%.

As for `CCc1ncnc2c1CCN(C(=O)c1ccccn1)CC2`, the INHIBITION is recorded as -0.813%.

In the case of `Cc1cccnc1CCNCC1(O)CCCN(CC2CCCCC2)C1=O` (configuration not stated), the INHIBITION turned out to be 25.8%.

`CC(C)(C)c1nc(CN(Cc2cccs2)C2CCS(=O)(=O)C2)no1` (configuration not stated): the INHIBITION worked out at 34.7%.

For `CS(=O)(=O)NCC1CCCN(C(=O)Nc2ccccc2N2CCCC2)C1` (configuration not stated), the INHIBITION turned out to be -75.9%.

As for `Cc1cnc(N2CCC3(CC2)CCN(c2cncnc2)C3=O)nc1`, the INHIBITION is given as 40.8%.

In the case of `CCCc1ncc(CNC2(c3ccc(Cl)cc3)CC2)cn1`, the INHIBITION is 44.8%.

For `Cn1cccc1C(=O)N1CC2(CCN(C(=O)c3cccnc3)C2)C1`, the INHIBITION is 32.1%.

With `Cn1ccc(C(=O)NCc2ccc(CN3CCCC3)cc2)cc1=O`, the INHIBITION stood at -2.19%.

Consider `CCCc1nc(CN(CC)Cc2ccc(S(C)(=O)=O)cc2)no1`, for which the INHIBITION was found to be -21.9%.

In the case of `CCN(CC)c1ccc(CNC(=O)N2CCC(C#N)CC2)cc1`, the INHIBITION is recorded as 2.91%.

Turning to `Cn1cc(CN2CCC3(CC2)CCN(C(=O)c2cscn2)CC3)cn1`, the INHIBITION was 34.4%.

Regarding `Cc1cnn(CC2CCCCN2C(=O)c2ccc(NC3CC3)nc2)c1` (configuration not stated), the INHIBITION worked out at 42.45%.

As for `CCOC(C)c1noc(CN2CCN(c3nnc(C)s3)CC2)n1` (configuration not stated), the INHIBITION was 65.8%.

Turning to `CCS(=O)(=O)N1CCC2(CN(c3cccc(C)n3)C2)C1`, the INHIBITION is given as 18.5%.

On to `CN(Cc1ccncc1)C1COC2(CCN(Cc3ccccn3)CC2)C1` (configuration not stated), for which the INHIBITION is given as 52%.

`O=C1CCCN1Cc1nnc2n1CCCN(Cc1ccco1)C2`: the INHIBITION is recorded as -9.23%.

Take `CN(C)S(=O)(=O)c1ccc(CNC(=O)c2cn3c(n2)CNCC3)cc1`: the INHIBITION was found to be 39.9%.

As for `COc1ccccc1S(=O)(=O)Nc1cnc(O)cc1C`, the INHIBITION is -13.6%.

With `CC(=O)N1[C@H](CN(C)C)C[C@@H]2CN(C(=O)c3cncc(C)c3)CC[C@@H]21`, the INHIBITION was 23.5%.

As to `CCNC(=O)CNS(=O)(=O)c1cc(Br)ccc1F`, the INHIBITION was determined as 53.6%.

`NC(=O)N1CCCC(C(=O)N2CCN(c3nsc4ccccc34)CC2)C1` (configuration not stated): the INHIBITION is recorded as 35.8%.
